Here are results for five compounds from PubChem BioAssay.

Results filed as inconclusive are left out. Activity calls are given as the source filed them.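 The calls were made as follows, unless noted: active = normalized viability below 100% at a tested concentration; inactive = the rest.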

Assay [1] can be described thus: viability loss in pontine glioma line – cell-based, SU-DIPG-XVII, MIPE5.0, CellTiter-Glo, qHTS, dose response (AID 1347060; cut-off not given, nearly all actives have AC50 up to about 26 µM;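 also: cells exposed to compound for 48 hours before viability readout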). As to conditions: CellTiter-Glo ATP luminescence. For orientation: In ATP-based viability assays light output follows the ATP content of the culture.
The nature of assay [2]: viability loss in pontine glioma line – cell-based, SU-DIPG-IV, MIPE4.0, CellTiter-Glo, qHTS, dose response (AID 1347063; cut-off not given, nearly all actives have AC50 up to about 30 µM;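 also: compound exposure lasted 48 hours before the viability readout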). The following applies: CellTiter-Glo ATP luminescence.
Assay [3] can be described thus: viability loss in pontine glioma line – cell-based, SU-DIPG-XIII, MIPE5.0, CellTiter-Glo, qHTS, dose response (AID 1347064; cut-off not given, nearly all actives have AC50 up to about 23 µM;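 also: cells exposed to compound for 48 hours before the viability read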). The following applies: CellTiter-Glo ATP luminescence.
The nature of assay [4]: viability loss in pontine glioma line – cell-based, SU-DIPG-XXV, MIPE5.0, CellTiter-Glo, qHTS, dose response (AID 1347065; cut-off not given, nearly all actives have AC50 up to about 26 µM;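 also: cells exposed to compound for 48 hours before ATP readout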). The following applies: CellTiter-Glo ATP luminescence.
The nature of assay [5]: growth inhibition of DIPG cells – cell-based, MIPE4.0 library, CellTiter-Glo luminescence, qHTS (AID 1347066; cut-off not given, nearly all actives have AC50 up to about 30 µM;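 also: cells exposed to compound for 48 hours before readout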). As to conditions: SU-DIPG-VI viability, CellTiter-Glo ATP luminescence.
Assay [6] in a line: growth inhibition of DIPG cells – cell-based, MIPE5.0 library, qHTS (AID 1347068; cut-off not given, nearly all actives have IC50 up to about 30 µM;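 also: cells exposed to compound for 48 hours before viability readout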). As to conditions: SU-DIPG-XXV viability. For orientation: qHTS replaces the single test concentration by a dilution series.
Assay [7] is described as follows: viability loss with induced miR-34 in A549 – imaging, A549 dox-inducible miR-34, nuclei and caspase counts, primary screen (AID 1347080;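 active = compounds whose cell count with miR-34 switched on is under 0.7 times the count with it off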). The following applies: A549 miR-34 inducible, Hoechst nuclei count, 48 h.
Assay [8] is described as follows: compounds altering HSF1 focus formation in cells – imaging, Selleck Cancer Library (AID 1347162; in the data active = plate-normalised HSF1 focus index below about 0.46). As to conditions: human cells, HSF1 nuclear foci imaging, at 10 µM; SSMD: measured here: HSF1 foci SSMD mean; cell count: measured here: cell number; plate-normalised HSF1 focus index: stronger effect = lower value.
Assay [9] is described as follows: MELAS cybrid and Rieske KO viability enhancers – cell-based, MELAS cybrids, Rieske KO mouse fibroblasts, CellTiter-Glo, primary screen (AID 1508586;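 active = mean z-score across replicates of 1.96 or higher in either the MELAS or the Rieske mutant cell line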;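 also: z relative to plate mean and SD of compound and empty wells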). The following applies: low glucose.
Assay [10] is described as follows: drug combination growth inhibition, ovarian cancer – cell-based, oncology-focused library, rucaparib conditional, profiling panel (AID 1508598). The following applies: patient-derived ovarian cancer cells, CellTiter-Glo viability, 144 h, stronger effect = lower value.
Assay [11] can be described thus: JHH-DIPG-1 glioma cell viability, MIPE5.0 library, CellTiter-Glo luminescence, qHTS (AID 1347067; cut-off not given, nearly all actives have AC50 up to about 26 µM;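 also: cells exposed to compound for 48 hours before readout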). The following applies: JHH-DIPG-1 glioma viability, CellTiter-Glo ATP luminescence.
[12] abbreviates: stronger effect = lower value, cell number ratio, induced over uninduced.
Setting [13] is: measured here: relative caspase fold change +Dox/-Dox.
The mark [14] stands for this setting: measured here: total cells with miR-34 induction, stronger effect = lower value.
[15] abbreviates: measured here: total cells without miR-34 induction.
The mark [16] stands for this setting: MELAS cybrid survival, CellTiter-Glo 48 h, stronger effect = higher value.
[17] abbreviates: Rieske KO mouse fibroblast survival, CellTiter-Glo 72 h.

As usually defined, the AC50 is the concentration at which the activity in the assay is half-maximal. In general, IC50 refers to the midpoint of a concentration-inhibition curve. As usually defined, the viability is a read-out of living cells in per cent, often relative to untreated cells. For the compound `Nc1nc(Nc2ccc(S(N)(=O)=O)cc2)nn1C(=O)c1c(F)cccc1F`, the concentration at half-maximal activity (AC50) in [1] was 6.61 µM (active); in assay [2], 9.35 µM (active); in assay [3] it was 4.68 µM (active); in assay [4] it was 6.61 µM (active). The outcome in assay [5] was inactive. The IC50 in assay [6] was 10.5 µM (active). In addition, the values for the fold change in assay [7] (setting [12]) and in assay [7] (setting [13]) were 0.887 (inactive) and 0.788, respectively. For the same compound, the cell count in [7] (setting [14]) stood at 1400; in assay [7] (setting [15]), 1580; in assay [8], 6780. In addition, the SSMD in assay [8] was -0.763. Further, the plate-normalised HSF1 focus index in assay [8] was 0.961 (inactive). Besides, the results for the z-score in assay [9] (setting [16]) and in [9] (setting [17]) were -0.135 (inactive) and -1.32, respectively. The viability in [10] (at 0.000305 µM, OCI-C5x cells, with rucaparib 10 µM, 100% = cells with rucaparib alone) was 95% (active); in assay [10] (at 0.000305 µM, OCI-C5x cells, without rucaparib), 99.5% (active); in assay [10] (at 0.000305 µM, OCI-P5x cells, with rucaparib 20 µM, 100% = cells with rucaparib alone) it was 89.3% (active); in [10] (at 0.000305 µM, OCI-P5x cells, without rucaparib), 84.9% (active); in assay [10] (at 0.00122 µM, OCI-C5x cells, with rucaparib 10 µM, 100% = cells with rucaparib alone), 96.6% (active); in [10] (at 0.00122 µM, OCI-C5x cells, without rucaparib) it was 96.5% (active). Also, the viability in assay [10] (at 0.00122 µM, OCI-P5x cells, with rucaparib 20 µM, 100% = cells with rucaparib alone) is 91.5% (active); in assay [10] (at 0.00122 µM, OCI-P5x cells, without rucaparib), 86% (active); in [10] (at 0.00488 µM, OCI-C5x cells, with rucaparib 10 µM, 100% = cells with rucaparib alone), 93.6% (active); in [10] (at 0.00488 µM, OCI-C5x cells, without rucaparib), 93.3% (active); in assay [10] (at 0.00488 µM, OCI-P5x cells, with rucaparib 20 µM, 100% = cells with rucaparib alone), 94.7% (active); in assay [10] (at 0.00488 µM, OCI-P5x cells, without rucaparib) it was 94.4% (active). The viability in assay [10] (at 0.0195 µM, OCI-C5x cells, with rucaparib 10 µM, 100% = cells with rucaparib alone) is 94.9% (active); in assay [10] (at 0.0195 µM, OCI-C5x cells, without rucaparib) it was 98.4% (active); in assay [10] (at 0.0195 µM, OCI-P5x cells, with rucaparib 20 µM, 100% = cells with rucaparib alone), 92.3% (active); in assay [10] (at 0.0195 µM, OCI-P5x cells, without rucaparib) it was 94.6% (active); in assay [10] (at 0.0781 µM, OCI-C5x cells, with rucaparib 10 µM, 100% = cells with rucaparib alone), 91.7% (active); in [10] (at 0.0781 µM, OCI-C5x cells, without rucaparib), 90.6% (active). Besides, the viability was 87.9% (active) in assay [10] (at 0.0781 µM, OCI-P5x cells, with rucaparib 20 µM, 100% = cells with rucaparib alone); 84% (active) in assay [10] (at 0.0781 µM, OCI-P5x cells, without rucaparib); 93.3% (active) in [10] (at 0.313 µM, OCI-C5x cells, with rucaparib 10 µM, 100% = cells with rucaparib alone); 86.1% (active) in assay [10] (at 0.313 µM, OCI-C5x cells, without rucaparib); 90.8% (active) in assay [10] (at 0.313 µM, OCI-P5x cells, with rucaparib 20 µM, 100% = cells with rucaparib alone); 87.7% (active) in assay [10] (at 0.313 µM, OCI-P5x cells, without rucaparib). In addition, the viability is 82.9% (active) in assay [10] (at 1.25 µM, OCI-C5x cells, with rucaparib 10 µM, 100% = cells with rucaparib alone); 83.9% (active) in assay [10] (at 1.25 µM, OCI-C5x cells, without rucaparib); 87.4% (active) in assay [10] (at 1.25 µM, OCI-P5x cells, with rucaparib 20 µM, 100% = cells with rucaparib alone); 69.8% (active) in assay [10] (at 1.25 µM, OCI-P5x cells, without rucaparib); 13.2% (active) in assay [10] (at 5 µM, OCI-C5x cells, with rucaparib 10 µM, 100% = cells with rucaparib alone); 11.5% (active) in assay [10] (at 5 µM, OCI-C5x cells, without rucaparib). Besides, the viability in assay [10] (at 5 µM, OCI-P5x cells, with rucaparib 20 µM, 100% = cells with rucaparib alone) is 19.1% (active); in assay [10] (at 5 µM, OCI-P5x cells, without rucaparib), 13.1% (active).
As to `CNC(=O)c1cccc(-c2ccc3c(N4CCOC[C@@H]4C)nc(N4CCOC[C@@H]4C)nc3n2)c1`, the AC50 was 1.32 µM (active) in assay [1], 0.0209 µM (active) in assay [2], 0.118 µM (active) in [3] and 0.372 µM (active) in [4].
In the case of `Cc1ncc(-c2ccnc(Nc3ccc(S(C)(=O)=O)cc3)n2)n1C(C)C`, the AC50 is 5.25 µM (active) in [1]; 2.35 µM (active) in assay [2]; 3.72 µM (active) in assay [3]; 4.68 µM (active) in assay [4]; 4.68 µM (active) in [11]. The half-maximal inhibitory concentration (IC50) in [6] is 2.95 µM (active). Besides, the fold change is 0.998 (inactive) in [7] (setting [12]) and 1.12 in assay [7] (setting [13]). Besides, the values for the cell count in [7] (setting [14]) and in assay [7] (setting [15]) were 1780 and 1790, respectively. In addition, the z-score in [9] (setting [16]) was 1.7 (inactive); in [9] (setting [17]), -2.84.
Regarding `CC(=O)O/N=C1/C(c2c(O)[nH]c3cc(Br)ccc23)=Nc2ccccc21`, the concentration at half-maximal activity (AC50) is 8.33 µM (active) in assay [1]; 1.48 µM (active) in assay [2]; 20.9 µM (active) in assay [3]; 7.42 µM (active) in assay [4]; 29.5 µM (active) in assay [11]. Also, the IC50 in assay [6] is 9.34 µM (active).
`CCOc1cc2ncc(C#N)c(Nc3ccc(OCc4ccccn4)c(Cl)c3)c2cc1NC(=O)/C=C/CN(C)C`: the AC50 in [1] is 14.8 µM (active); in [2], 0.148 µM (active); in assay [3] it was 5.9 µM (active); in [4], 0.934 µM (active); in assay [11], 5.25 µM (active). Besides, the call in assay [5] was inactive. The SSMD in [8] was -1.15. In assay [8], this compound showed a cell count of 7340. For the same compound, the plate-normalised HSF1 focus index in [8] is 0.928 (inactive).
